# In the supplement of paper PMC6555819:
# Tested on: LXRa:RXRa (NR concentration 270 nM, RXRa partner concentration 90 nM)
# Assay: PBM binding z-score (relative to random genomic background probes); higher = stronger binding; sequences stand for … in GC…GCGATTGACAGCGTAGAATGAAGG
# Outline: (§1)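 Custom Agilent 4×180K protein-binding microarrays carried double-stranded probes. Their 34-nt variable regions held direct-repeat seeds, single-nucleotide variants, half-site ablations and random human genomic background sequences. Arrays were incubated 1 h with ligand-free nuclear receptor dimers in PBS pH 7.4, 2% milk, 0.02% Triton X-100, 1 mM DTT, 0.2 mg/mL BSA and 0.4 mg/ml salmon testes DNA. Antibodies against each partner (one per run) detected binding, and scanned fluorescence was regression-normalized. Binding z-scores use random background probes as reference.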
row,Sequence,PBM binding z-score
1,CCTAGTTGGTCAAAGTCACACACGCTATAGGTAC,0.505
2,TCTTGTAGATCAAGCACGTTAAGAAAGCCTGAGT,0.232
3,TTACCAAGGTGAGAGGTCGTTGATGCACGCCTTG,1.62
4,TCTTGTAGATCAAAGGCTAAGAAAGCCGAAGCCT,0.0908
5,TAGCCTAGGTCAGAACGGGCCAGTATACGCTATA,0.618
6,ATCGAAAGGTCGAAGGCGAGTATACCCACCCGAA,3.3
7,CCTAGCAAGCCAATCTGGGTCACTCAAGGCTTGA,0.44
8,CCGAGTTGGTCAGGAGGTCACACACCGGATATGA,3.18
9,AGAGACAGGTGAGTGAAGGTAACTCAGCTGGACG,0.207
10,GCTCGGCGGACAAGGTCAGAGCTTTGTCCGTAGA,1.42
11,ACTAGCAGGCCAAGTTTGGGCCACTCAAACAAAG,-0.716
12,ACTAGCAGGCCAAGTTTGGGTCACTCAGACAAAG,0.195
13,CCTTACGGGTCACTCCAGGGTATAGCATCGGAGT,6.8
14,GGAACGAGGGCAATTTGATAGCAGAGTTTGATGG,0.242
15,CGTCCAAGGTCATAGGAGGTCAGTTAAGACAGAT,7.74
16,CGTCCAAGGTGAGCAGGTCAGTGAAAGCGACGTG,0.118
17,GCTAGTTGGTCAGTAAAAGGTCACACATCGGTCG,4.12

# Tested on: LXRa homodimer (NR concentration 270 nM)
# Assay: as above
# Outline: as §1
row,Sequence,PBM binding z-score
1,CCACGGAGGACAGAAGGTCAGAGCTGTCCGCTTT,-0.0316
2,ATCTCGAGGTAAAGTTCAGTGAAAGATCGATAGA,1.04
3,CCAGACAGGTGTAAGGTAACTCAGTCTGGTACGC,-0.126
4,CGAACTAGGTCATCCAGGACAGTGTATACATTGA,0.861
5,CGAACTAGGTCATCCAGGGCAGTGAATACATTGA,0.45
6,GCTTTCGGGTCAAAGGTTATAGCATGAATAGAAT,0.496
7,GCGACTGGGGTAAAGCAGGTTACCATAAGGTTGG,-0.396
8,AGAATGAGGTTATGAAGATCAGGGAATTGCGGTC,0.162
9,GGAACGAGGGAAAAGTTGATAGCATCTGTCGACG,-0.321
10,ATATGTAGGTTAGCTGGGTTCATTCAGACTAGGC,2.19
11,AGAATGAGGTTATAAGTAGATCAGGGAAGAAAGT,0.0372
12,TCTAGCAGGCCAAAGGGTCACTCAAGAGGTACGG,0.121
13,GCGACTGGGGCAAAGCAAGTTACCATAAGGTTGG,-0.376
14,GTACCAAGGTGAATAGGACGTTGATGAGTAGGCG,0.103
15,TCAAGTAGGTTACCAATGGGGCATTCAGCTTTCT,-0.145
16,TCATATAGGTACTACAGGTGAAAGTCGGCATCTA,0.924
17,TCATATAAGTAAACAGGTGAAAGTCCGTAAGTTA,0.422
18,TCATGTAGGTAAATGCTAGGTGAAAGTCCGATCT,0.144
19,CCTTACGGGTCACGAGGTTATAGGACGACGAGCG,0.193
20,ATATCAAGGTGATCGTGAGGTCGTTGATACTAAC,0.367

row,Sequence,PBM binding z-score
1,TAGCCTAGGTCATGCGGGCCACTATAGTGTCGGC,0.309
2,GTACCAAGGTGAAGAGGTCGTTGATGAGTAGGCG,0.0368
3,CCTAGTTGGTCAAAGTCACACACGCTATAGGTAC,0.567
4,TCTTGTAGATCAAGCACGTTAAGAAAGCCTGAGT,-0.171
5,TTACCAAGGTGAGAGGTCGTTGATGCACGCCTTG,0.0582
6,TCTTGTAGATCAAAGGCTAAGAAAGCCGAAGCCT,-0.472
7,TAGCCTAGGTCAGAACGGGCCAGTATACGCTATA,-0.471
8,ATCGAAAGGTCGAAGGCGAGTATACCCACCCGAA,0.25
9,CCTAGCAAGCCAATCTGGGTCACTCAAGGCTTGA,-0.472
10,CCGAGTTGGTCAGGAGGTCACACACCGGATATGA,1.86
11,AGAGACAGGTGAGTGAAGGTAACTCAGCTGGACG,-0.174
12,GCTCGGCGGACAAGGTCAGAGCTTTGTCCGTAGA,-0.598
13,ACTAGCAGGCCAAGTTTGGGCCACTCAAACAAAG,-0.865
14,ACTAGCAGGCCAAGTTTGGGTCACTCAGACAAAG,-0.331
15,CCTTACGGGTCACTCCAGGGTATAGCATCGGAGT,0.368
16,GGAACGAGGGCAATTTGATAGCAGAGTTTGATGG,-0.405
17,CGTCCAAGGTCATAGGAGGTCAGTTAAGACAGAT,5.66
18,CGTCCAAGGTGAGCAGGTCAGTGAAAGCGACGTG,-0.619
19,GCTAGTTGGTCAGTAAAAGGTCACACATCGGTCG,4.59

# Tested on: LXRb:RXRa (NR concentration 270 nM, RXRa partner concentration 90 nM)
# Assay: as above
# Outline: as §1
row,Sequence,PBM binding z-score
1,CCACGGAGGACAGAAGGTCAGAGCTGTCCGCTTT,1.33
2,ATCTCGAGGTAAAGTTCAGTGAAAGATCGATAGA,1.29
3,CCAGACAGGTGTAAGGTAACTCAGTCTGGTACGC,-0.421
4,CGAACTAGGTCATCCAGGACAGTGTATACATTGA,2.24
5,CGAACTAGGTCATCCAGGGCAGTGAATACATTGA,2.11
6,GCTTTCGGGTCAAAGGTTATAGCATGAATAGAAT,5.58
7,GCGACTGGGGTAAAGCAGGTTACCATAAGGTTGG,0.852
8,AGAATGAGGTTATGAAGATCAGGGAATTGCGGTC,1.04
9,GGAACGAGGGAAAAGTTGATAGCATCTGTCGACG,-0.59
10,ATATGTAGGTTAGCTGGGTTCATTCAGACTAGGC,2.2
11,AGAATGAGGTTATAAGTAGATCAGGGAAGAAAGT,1.73
12,TCTAGCAGGCCAAAGGGTCACTCAAGAGGTACGG,2.6
13,GCGACTGGGGCAAAGCAAGTTACCATAAGGTTGG,-0.3
14,GTACCAAGGTGAATAGGACGTTGATGAGTAGGCG,-0.344
15,TCAAGTAGGTTACCAATGGGGCATTCAGCTTTCT,1.17
16,TCATATAGGTACTACAGGTGAAAGTCGGCATCTA,1.03
17,TCATATAAGTAAACAGGTGAAAGTCCGTAAGTTA,1.2
18,TCATGTAGGTAAATGCTAGGTGAAAGTCCGATCT,0.503
19,CCTTACGGGTCACGAGGTTATAGGACGACGAGCG,3.75
20,ATATCAAGGTGATCGTGAGGTCGTTGATACTAAC,1.31

row,Sequence,PBM binding z-score
1,TAGCCTAGGTCATGCGGGCCACTATAGTGTCGGC,1.86
2,GTACCAAGGTGAAGAGGTCGTTGATGAGTAGGCG,1.13
3,CCTAGTTGGTCAAAGTCACACACGCTATAGGTAC,0.625
4,TCTTGTAGATCAAGCACGTTAAGAAAGCCTGAGT,0.106
5,TTACCAAGGTGAGAGGTCGTTGATGCACGCCTTG,1.46
6,TCTTGTAGATCAAAGGCTAAGAAAGCCGAAGCCT,-0.0772
7,TAGCCTAGGTCAGAACGGGCCAGTATACGCTATA,0.47
8,ATCGAAAGGTCGAAGGCGAGTATACCCACCCGAA,2.4
9,CCTAGCAAGCCAATCTGGGTCACTCAAGGCTTGA,0.641
10,CCGAGTTGGTCAGGAGGTCACACACCGGATATGA,2.93
11,AGAGACAGGTGAGTGAAGGTAACTCAGCTGGACG,0.279
12,GCTCGGCGGACAAGGTCAGAGCTTTGTCCGTAGA,0.784
13,ACTAGCAGGCCAAGTTTGGGCCACTCAAACAAAG,-0.61
14,ACTAGCAGGCCAAGTTTGGGTCACTCAGACAAAG,0.306
15,CCTTACGGGTCACTCCAGGGTATAGCATCGGAGT,3.85
16,GGAACGAGGGCAATTTGATAGCAGAGTTTGATGG,0.427
17,CGTCCAAGGTCATAGGAGGTCAGTTAAGACAGAT,6.32
18,CGTCCAAGGTGAGCAGGTCAGTGAAAGCGACGTG,0.202
19,GCTAGTTGGTCAGTAAAAGGTCACACATCGGTCG,4.13
